Experimental findings from PubChem BioAssay (EPA / NIEHS) are described below.

Assay [1] in a line: ATG_E_Box_CIS: Attagene CIS-FACTORIAL HepG2 Assay for human Enhancer Box (E-box) (AID 2282936). The conditions noted are these: HepG2 E-box cis-reporter transcription, actives raise or lower the signal. The essentials:
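In this cell-based setup, HepG2 cells bearing transfected promoter-driven reporter units were exposed to chemicals for 24 h; reporter transcripts were amplified, 6-FAM-labelled, cut with HpaI and sized by capillary electrophoresis.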

The nature of assay [2]: ATG_M_61_CIS: Attagene CIS-FACTORIAL HepG2 Assay for M61 Transcription Factor (Internal Marker) (AID 2282937). Particulars: HepG2 Attagene CIS-FACTORIAL M61 internal marker reporter; actives raise or lower the signal. The procedure, abridged: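 Transfect HepG2 with MRTUs; dose 24 h; isolate RNA; reverse-transcribe with DNase I treatment; PCR-amplify, FAM-label and cut with HpaI for 2 h at 37 C; resolve by CE. Bidirectional fitting against DMSO.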

Assay [3] in a line: ATG_EGR_CIS: Attagene CIS-FACTORIAL HepG2 Assay for human Early Growth Response 1 (EGR1) (AID 2282938). Particulars: HepG2 Attagene CIS-FACTORIAL EGR reporter mRNA; actives raise or lower the signal. The essentials: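 After a 24 h treatment of transiently transfected HepG2 cells, total RNA was reverse-transcribed and reporter sequences PCR-amplified, labelled and run on capillary electrophoresis. Reporters sit under cis-regulatory promoters sensing endogenous factors.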

Assay [4] is described as follows: ATG_M_19_CIS: Attagene CIS-FACTORIAL HepG2 Assay for M19 Transcription Factor (Internal Marker) (AID 2282939). The conditions noted are these: HepG2 Attagene CIS-FACTORIAL M19 internal marker reporter; actives raise or lower the signal. The procedure, abridged:
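Signals come from fluorescence of labelled reporter-specific PCR fragments resolved by capillary electrophoresis, following 24 h treatment of HepG2 cells transfected with cis-promoter reporter units; activity was fitted in both directions relative to DMSO.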

The target in assay [5] is Hepatocyte nuclear factor 3-beta (Homo sapiens) (UniProt Q9Y261). As to the kind of experiment: ATG_FoxA2_CIS: Attagene CIS-FACTORIAL HepG2 Assay for human Forkhead box A2 (FOXA2) (AID 2282942). The conditions noted are these: HepG2 cis-reporter transcription factor activity, 24 h; actives raise or lower the signal. The procedure, abridged: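 24 h dosing of HepG2 bearing cis-reporter constructs; mRNA readout by RT-PCR/CE fluorescence; bidirectional fit, DMSO baseline.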
Chain of Hepatocyte nuclear factor 3-beta (Homo sapiens) (Q9Y261 whole entry, looked up): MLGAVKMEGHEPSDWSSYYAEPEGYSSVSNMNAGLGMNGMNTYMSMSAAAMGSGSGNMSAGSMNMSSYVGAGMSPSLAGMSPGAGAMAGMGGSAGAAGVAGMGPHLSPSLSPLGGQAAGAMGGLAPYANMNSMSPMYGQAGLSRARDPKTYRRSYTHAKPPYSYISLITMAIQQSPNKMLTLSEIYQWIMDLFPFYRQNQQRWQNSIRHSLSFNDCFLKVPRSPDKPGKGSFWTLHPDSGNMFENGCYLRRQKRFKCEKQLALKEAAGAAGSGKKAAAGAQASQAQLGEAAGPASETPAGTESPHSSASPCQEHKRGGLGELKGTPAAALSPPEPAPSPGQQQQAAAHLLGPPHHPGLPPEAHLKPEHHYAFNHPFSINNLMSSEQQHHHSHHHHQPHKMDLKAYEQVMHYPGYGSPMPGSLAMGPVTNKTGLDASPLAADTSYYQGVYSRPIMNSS

The nature of assay [6]: ATG_FoxO_CIS: Attagene CIS-FACTORIAL HepG2 Assay for human Forkhead box O (FoxO) (AID 2282943). Particulars: HepG2 Attagene cis-reporter, FoxO element, mRNA; actives raise or lower the signal. The procedure, abridged:
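Read-out: fluorescence of 6-FAM-labelled reporter cDNA fragments resolved by capillary electrophoresis. Transiently transfected HepG2 cells were dosed for 24 h; activity fitted in both directions relative to DMSO controls.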

Assay [7] can be described thus: ATG_GATA_CIS: Attagene CIS-FACTORIAL HepG2 Assay for human GATA Binding Protein (AID 2282944). Particulars: HepG2 GATA cis-element reporter, Attagene multiplex mRNA; actives raise or lower the signal. The procedure, abridged: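 After transfecting HepG2 cells with multiple cis-regulated reporter units, chemicals are dosed for 24 h; isolated RNA undergoes RT-PCR and fluorescent labeling before capillary electrophoresis, with activity expressed against DMSO.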

Assay [8] can be described thus: ATG_GLI_CIS: Attagene CIS-FACTORIAL HepG2 Assay for human Zinc Finger Protein GLI1 (AID 2282945). The conditions noted are these: HepG2, Attagene cis-factorial reporter mRNA, GLI element; actives raise or lower the signal. The procedure, abridged: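 Transiently transfected HepG2 cells report endogenous transcription factor activity via cis-element-driven reporter units. After 24 h compound exposure, reporter mRNA was measured by RT-PCR with capillary electrophoresis; bidirectional fitting against DMSO baseline.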

The nature of assay [9]: ATG_GRE_CIS: Attagene CIS-FACTORIAL HepG2 Assay for human Glucocorticoid Response Elements (GRE) (AID 2282947). Particulars: HepG2 GRE cis-reporter, Attagene multiplex mRNA; actives raise or lower the signal. The essentials:
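Fluorescence intensity of reporter-specific cDNA fragments, separated by capillary electrophoresis, provides the signal. Constructs carry cis-regulating promoters in transiently transfected HepG2 liver cells; 24 h incubation; fitting is bidirectional against DMSO.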

The nature of assay [10]: ATG_ISRE_CIS: Attagene CIS-FACTORIAL HepG2 Assay for human Interferon Regulatory Factor 1 (IRF1) binding to an Interferon-Stimulated Response Element (ISRE) (AID 2282948). The conditions noted are these: HepG2 ISRE cis-reporter (Attagene), mRNA transcription readout; actives raise or lower the signal. The essentials:
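Read-out: fluorescent RT-PCR products resolved by capillary electrophoresis, reporting endogenous transcription factor activity via ISRE-driven reporter mRNA in transfected HepG2 cells dosed for 24 h; gain or loss fitted relative to DMSO.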

The nature of assay [11]: ATG_M_32_CIS: Attagene CIS-FACTORIAL HepG2 Assay for M32 Transcription Factor (Internal Marker) (AID 2282949).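 Note: background control marker of the multiplexed CIS panel rather than a real target.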 The conditions noted are these: HepG2 Attagene cis-factorial M32 reporter, mRNA; actives raise or lower the signal. The essentials: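 HepG2 transfectants (cis-regulated reporter transcription units) dosed 24 h. Reporter mRNA by RT-PCR plus CE, analysed as gain or loss relative to DMSO.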

Assay [12] concerns the target Hypoxia-inducible factor 1-alpha (Homo sapiens) (UniProt Q16665). Briefly: ATG_HIF1a_CIS: Attagene CIS-FACTORIAL HepG2 Assay for human Hypoxia Inducible Factor 1 (HIF1A) (AID 2282951). Particulars: HepG2 Attagene cis-factorial HIF1a reporter transcription; actives raise or lower the signal. The procedure, abridged:
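After 24 h chemical exposure of reporter-transfected HepG2 cells, reporter cDNA was PCR-amplified, labelled by 6-FAM primer extension (2 min 95 C, 20 s 68 C, 10 min 72 C), HpaI-cut (2 h, 37 C) and analysed by CE.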

In assay [13] the target is Hepatocyte nuclear factor 6 (Homo sapiens) (UniProt Q9UBC0). Briefly: ATG_HNF6_CIS: Attagene CIS-FACTORIAL HepG2 Assay for human Hepatocyte Nuclear Factor 6 (HNF6) (AID 2282952). The conditions noted are these: HepG2 Attagene cis-factorial HNF6 reporter transcription; actives raise or lower the signal. The procedure, abridged: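 Endogenous factor activity read in transiently transfected HepG2 via promoter-regulated reporter transcripts. RNA harvested 24 h post-dosing, reverse-transcribed, PCR-amplified, FAM-labelled, HpaI-digested and resolved by capillary electrophoresis; fitted in both directions against DMSO.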
Chain of Hepatocyte nuclear factor 6 (Homo sapiens) (Q9UBC0 whole entry, looked up): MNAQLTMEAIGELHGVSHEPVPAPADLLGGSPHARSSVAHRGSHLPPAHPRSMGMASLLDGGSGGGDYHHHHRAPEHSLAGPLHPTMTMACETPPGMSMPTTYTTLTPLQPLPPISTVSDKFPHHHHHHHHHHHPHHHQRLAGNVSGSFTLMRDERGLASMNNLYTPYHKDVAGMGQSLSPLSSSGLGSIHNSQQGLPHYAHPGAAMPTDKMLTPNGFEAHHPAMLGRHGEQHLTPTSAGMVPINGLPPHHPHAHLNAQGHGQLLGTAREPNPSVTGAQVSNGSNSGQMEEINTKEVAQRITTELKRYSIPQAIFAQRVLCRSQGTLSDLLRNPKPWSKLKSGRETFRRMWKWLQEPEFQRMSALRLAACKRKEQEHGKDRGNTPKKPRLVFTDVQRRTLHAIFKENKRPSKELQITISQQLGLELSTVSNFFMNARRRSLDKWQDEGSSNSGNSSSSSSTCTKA

Assay [14] addresses Heat shock factor protein 1 (Homo sapiens) (UniProt Q00613). Briefly: ATG_HSE_CIS: Attagene CIS-FACTORIAL HepG2 Assay for human Heat Shock Transcription Factor 1 (HSE) (AID 2282953). Particulars: HepG2 HSE cis-reporter, Attagene RNA transcription; actives raise or lower the signal. The essentials:
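Endogenous transcription factor activity captured via cis-promoter reporter units transfected into HepG2; treatment lasted 24 h. Fluorescence intensity of reporter fragments analysed with bidirectional curve fitting, DMSO baseline.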

A short description of assay [15]: ATG_MRE_CIS: Attagene CIS-FACTORIAL HepG2 Assay for human Metal Responsive Element (MRE) (AID 2282954). The conditions noted are these: HepG2 MRE cis-reporter transcription, Attagene multiplex; actives raise or lower the signal. The essentials:
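Measured here is mRNA induction from an MRE cis-element reporter in HepG2 after 24 h, quantified by fluorescence of labelled RT-PCR products on capillary electrophoresis; gain- and loss-of-signal fits use DMSO as baseline.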

Assay [16] is described as follows: ATG_Ets_CIS: Attagene CIS-FACTORIAL HepG2 Assay for human Erythroblast Transformation Specific (ETS) (AID 2282941). The conditions noted are these: HepG2 ETS cis-reporter transcription, actives raise or lower the signal. The procedure, abridged: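 RT-PCR/capillary electrophoresis fluorescence read-out of reporter mRNA; HepG2 transient multi-reporter transfection; 24 h compound exposure; gain or loss of signal fitted bidirectionally relative to DMSO.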

Assay [17] can be described thus: ATG_M_06_CIS: Attagene CIS-FACTORIAL HepG2 Assay for M06 Transcription Factor (Internal Marker) (AID 2282950). The conditions noted are these: HepG2 Attagene CIS-FACTORIAL M06 internal marker reporter; actives raise or lower the signal. The procedure, abridged: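 HepG2 liver cells, 24 h exposure. Reporter transcripts from transfected cis-element constructs quantified by RT-PCR/capillary electrophoresis fluorescence. Bidirectional curve fit against DMSO.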

Assay [18] is described as follows: ATG_PBREM_CIS: Attagene CIS-FACTORIAL HepG2 Assay for human Phenobarbital-responsive Enhancer Module (PBREM) (AID 2282955). Particulars: HepG2 PBREM cis-reporter, Attagene multiplexed transcription; actives raise or lower the signal. The essentials: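 Measures endogenous factor action on a phenobarbital-responsive enhancer module. HepG2 transiently carrying cis reporters, 24 h treatment, mRNA read-out by RT-PCR plus capillary electrophoresis.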

The target in assay [19] is Bile acid receptor (Homo sapiens) (UniProt Q96RI1). Briefly: ATG_IR1_CIS: Attagene CIS-FACTORIAL HepG2 Assay for human Nuclear Receptor Subfamily 1 Group H Member 4 (NR1H4), IR1 submotif (AID 2282946). The conditions noted are these: IR1 reporter transcription, actives raise or lower the signal. The procedure, abridged:
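Fluorescence of capillary-separated, HpaI-digested RT-PCR reporter products gave IR1-element mRNA induction in HepG2 cells 24 h after dosing. Endogenous transcription factors drove the cis-regulated reporters; activity was fitted bidirectionally against DMSO.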

Activity calls are given as the source filed them. Rule for the calls: active = hit-call score of the fitted dose curve at least 0.9, where 1 is the maximum; inactive = score below 0.9.

Chain of Hypoxia-inducible factor 1-alpha (Homo sapiens) (Q16665 whole entry, looked up): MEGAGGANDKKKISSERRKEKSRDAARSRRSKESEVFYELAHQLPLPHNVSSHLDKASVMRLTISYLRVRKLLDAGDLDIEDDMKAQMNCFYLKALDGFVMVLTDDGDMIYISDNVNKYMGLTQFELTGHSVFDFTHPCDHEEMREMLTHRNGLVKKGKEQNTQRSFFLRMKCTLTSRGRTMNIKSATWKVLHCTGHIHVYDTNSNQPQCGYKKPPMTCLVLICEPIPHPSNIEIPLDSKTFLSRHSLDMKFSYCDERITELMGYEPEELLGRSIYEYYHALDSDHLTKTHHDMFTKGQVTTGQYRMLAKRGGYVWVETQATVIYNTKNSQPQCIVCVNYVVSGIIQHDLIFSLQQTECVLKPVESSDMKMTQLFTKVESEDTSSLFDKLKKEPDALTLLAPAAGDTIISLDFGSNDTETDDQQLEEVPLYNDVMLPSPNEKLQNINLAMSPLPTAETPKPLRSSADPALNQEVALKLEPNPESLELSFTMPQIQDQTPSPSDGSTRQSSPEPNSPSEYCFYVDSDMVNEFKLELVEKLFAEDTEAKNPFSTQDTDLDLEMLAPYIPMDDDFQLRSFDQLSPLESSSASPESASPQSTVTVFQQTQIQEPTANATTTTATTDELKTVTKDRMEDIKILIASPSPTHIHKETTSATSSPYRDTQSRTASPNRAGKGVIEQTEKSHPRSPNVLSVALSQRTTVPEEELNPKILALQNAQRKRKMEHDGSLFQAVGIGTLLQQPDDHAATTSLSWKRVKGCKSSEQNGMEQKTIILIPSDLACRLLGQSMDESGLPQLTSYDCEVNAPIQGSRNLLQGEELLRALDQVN
Chain of Heat shock factor protein 1 (Homo sapiens) (Q00613 whole entry, looked up, the tested form may be a part): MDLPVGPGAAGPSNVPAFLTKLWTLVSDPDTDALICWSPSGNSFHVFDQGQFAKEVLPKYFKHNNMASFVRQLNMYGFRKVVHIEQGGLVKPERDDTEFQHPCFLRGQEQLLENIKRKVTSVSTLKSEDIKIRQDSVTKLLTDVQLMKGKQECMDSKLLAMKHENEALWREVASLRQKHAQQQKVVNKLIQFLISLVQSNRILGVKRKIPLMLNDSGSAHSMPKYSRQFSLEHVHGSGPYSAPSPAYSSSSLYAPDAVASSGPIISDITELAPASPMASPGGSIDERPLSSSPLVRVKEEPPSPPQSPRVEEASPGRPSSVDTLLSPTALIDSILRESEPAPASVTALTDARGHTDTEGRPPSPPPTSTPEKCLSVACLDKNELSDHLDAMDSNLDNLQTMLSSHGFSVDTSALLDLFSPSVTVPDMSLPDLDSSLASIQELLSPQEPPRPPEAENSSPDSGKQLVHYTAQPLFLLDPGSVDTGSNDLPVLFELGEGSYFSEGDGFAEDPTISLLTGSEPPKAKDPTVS
Chain of Bile acid receptor (Homo sapiens) (Q96RI1 whole entry, looked up): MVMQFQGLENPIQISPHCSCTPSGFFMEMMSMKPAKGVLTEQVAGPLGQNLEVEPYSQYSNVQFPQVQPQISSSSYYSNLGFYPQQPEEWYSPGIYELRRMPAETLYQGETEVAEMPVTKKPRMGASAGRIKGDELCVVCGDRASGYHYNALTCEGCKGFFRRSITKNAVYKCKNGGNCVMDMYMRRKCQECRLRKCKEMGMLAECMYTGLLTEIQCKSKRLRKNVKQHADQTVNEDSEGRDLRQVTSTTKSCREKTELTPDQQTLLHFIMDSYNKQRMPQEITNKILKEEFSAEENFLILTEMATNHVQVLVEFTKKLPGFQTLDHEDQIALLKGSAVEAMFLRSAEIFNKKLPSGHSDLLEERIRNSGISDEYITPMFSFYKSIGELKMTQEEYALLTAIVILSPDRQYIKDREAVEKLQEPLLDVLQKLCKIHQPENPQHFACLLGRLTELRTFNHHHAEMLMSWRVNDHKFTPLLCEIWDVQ

Turning to `CC1CCC(C(C)CS)CC1S` (configuration not stated), the outcome in [1], in [2], in assay [3], in assay [4], in [5] and in assay [6] was inactive. Also, the outcome in [8], in assay [10], in assay [11], in assay [14] and in [15] was inactive. Besides, the concentration at half-maximal activity (AC50) (as a rule, the concentration giving half of the maximal activity seen) in assay [7] was 61.1 µM (active); in [9], 55 µM (active); in assay [12] it was 53.7 µM (active); in assay [13] it was 46.8 µM (active).

For `C=COCCOCCOCCOC=C`, the outcome in assay [1], in [2], in assay [3], in [4], in [16] and in [5] was inactive. For the same molecule, the result in assay [6], in assay [8], in assay [10], in assay [11], in assay [17] and in [12] was inactive. Moreover, the result in assay [13], in assay [14], in assay [15] and in assay [18] was inactive.

`CCCCCOC(=O)CCC`: the outcome in [1], in assay [2], in [3], in assay [4], in assay [16] and in assay [5] was inactive. For the same molecule, the molecule was classed as inactive in assay [6], in assay [8], in assay [10], in assay [11], in assay [17] and in assay [12]. Besides, the call in assay [13], in [14], in [15] and in assay [18] was inactive.

Turning to `C=C(C)C(=O)NCCCN(C)C`, the result in [1], in assay [2], in assay [3], in assay [4], in assay [5] and in [6] was inactive. Moreover, the outcome in assay [7], in [8], in [9], in assay [10], in assay [11] and in [17] was inactive. For the same molecule, the result in assay [12], in [13], in [14] and in assay [15] was inactive.

With `N#Cc1nc(Cl)c(Cl)c(Cl)c1Cl`, the AC50 in assay [1] is 5.53 µM (active); in assay [3], 4.56 µM (active); in assay [16], 2.25 µM (active); in assay [5] it was 6.82 µM (active); in [6], 5.92 µM (active); in assay [8], 5.39 µM (active). The AC50 in assay [19] was 4.18 µM (active); in assay [10] it was 2.79 µM (active); in [12], 3.71 µM (active); in [13], 5.48 µM (active); in assay [14], 5.66 µM (active); in assay [15], 2.63 µM (active). The molecule was called inactive in [2], in [4], in [9], in assay [11] and in assay [17].

As for `O=C(O)c1ccc(C(=O)O)cc1`, the outcome in assay [1], in assay [2], in assay [3], in assay [4], in assay [16] and in assay [5] was inactive. In addition, the result in assay [6], in [8], in [9], in assay [10], in assay [11] and in assay [17] was inactive. Besides, the molecule was classed as inactive in assay [12], in assay [13], in [14] and in [15].

As to `Cc1cccc(Nc2ccccc2C(=O)O)c1C`, the outcome in assay [1], in [2], in [3], in assay [4], in assay [5] and in [6] was inactive. For the same molecule, the result in assay [7], in assay [8], in [9], in [10], in [11] and in assay [17] was inactive. Besides, the call in assay [13], in assay [14] and in [18] was inactive. In [15], the AC50 was 76.9 µM (active).

For the molecule `Fc1c(F)c(F)c(Br)c(F)c1F`, the outcome in assay [1], in assay [2], in assay [3], in [4], in assay [5] and in [6] was inactive. Further, the outcome in assay [7], in [8], in assay [10], in assay [11], in assay [17] and in [12] was inactive. Moreover, the molecule was classed as inactive in [13], in assay [14], in assay [15] and in assay [18].

Turning to `Nc1cc([N+](=O)[O-])ccc1O`, the outcome in assay [1], in [2], in assay [3], in assay [4], in [16] and in [5] was inactive. The molecule was called inactive in assay [6], in assay [10], in assay [11], in assay [17], in assay [13] and in [14]. Further, the outcome in [15] and in assay [18] was inactive.
